PfM18AAP inh-1: PfM18AAP enzyme inhibition | recombinant PfM18AAP, H-Glu-NHMec fluorogenic cleavage | AID 1822 | actives 1.2% (n = 290,000) | inhibition, % at 7.35 µM;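 active means inhibition above the campaign mean inhibition over all tested compounds plus 3 SD, cut at about 28% in these data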;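 further: 0% = plate median of test compound wells and 100% = 2 mM ZnCl2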
Granule exo inh: blocks lytic granule exocytosis; TALL-104 LAMP-1 surface exposure, flow cytometry; cells stimulated with thapsigargin and PMA; inhibition, % at 10 µM; actives 0.66% (n = 360,000); AID 651702;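 active means inhibition above about 55%, limit read from the data; inconclusive means no clear call, values can overlap the other calls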
Rce1 inhib: inhibitors of yeast Ras-converting enzyme; Q03530; yeast membranes, quenched prenylated peptide cleavage fluorescence; actives 0.27% (n = 290,000); calls only;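 active means fall in fluorescence gain of 50% or more versus controls, with final raw signal at or below 3038400; inconclusive means same 50% fall but final raw signal above 3038400; inactive means fall in fluorescence gain under 50%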;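 further: plate controls were neutral control wells for no effect and wells lacking membranes for full effect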
ABHD5 PLIN5 PPI: inhibitors of human ABHD5-perilipin-5 interaction. Split G. princeps luciferase complementation, luminescence, 4 h. Q00G26+Q8WTS1. inhibition, % at 4 µM. actives 0.78% (n = 360,000);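 active means inhibition above the mean inhibition across every tested compound plus 3 SD, cut at about 22% in these data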;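 further: 0% = DMSO only wells and the 100% control is not disclosed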
Platelet DG rel: platelet dense granule release activity | human platelet-rich plasma, SFLLRN dense granule ATP release, luminescence | inhibition, %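 (compounds screened at 7.5 µM in platelet-rich plasma)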 | actives 0.22% (n = 300,000);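 active means mean replicate score, as percent of positive control, at or above 50; inconclusive means mean below 50 but at least one replicate at or above 50; inactive means mean and every replicate below 50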
PfM18AAP inh-2: PfM18AAP inhibition, confirmation | shares compounds with PfM18AAP inh-1 | recombinant PfM18AAP, H-Glu-NHMec fluorogenic cleavage | inhibition, % at 7.35 µM | actives 28% (n = 2,400);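 active means mean inhibition over replicate wells above the hit cutoff set for the earlier primary screen, cut at about 29% in these data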;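 further: 0% = median of test compound wells and 100% = 2 mM ZnCl2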
CTSL1 counter: Cathepsin L (human) inhibition, confirmation; purified cathepsin L1, Z-Leu-Arg-MCA fluorescence; inhibition, % at 5.96 µM; 2,400 tested, under 10 active; shares compounds with PfM18AAP inh-1;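 active means average inhibition across replicates above the hit cutoff set in the earlier primary screen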;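 further: 0% = median of test compound wells and 100% = Z-Phe-Ala-diazomethylketone 1 µM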
An asterisk follows results filed as active; i = inactive; u = inconclusive; x = not tested or not shown; + = active, no number. In the library only some 2.6% were active in any assay of this set; here they are far more common.

SMILES	PfM18AAP inh-1	Granule exo inh	Rce1 inhib	ABHD5 PLIN5 PPI	Platelet DG rel	others
O=Cc1ccc(OC(=O)Cc2ccc(F)cc2)cc1	1	x	i	x	1
CC[n+]1c(C)sc2cc(C)ccc21	47*	32	i	-5	-7	PfM18AAP inh-2=-34;CTSL1 counter=1
O=C(Nc1cc(Cl)ccc1Cl)Nn1cnnc1	87*	2	i	10	0	PfM18AAP inh-2=89*;CTSL1 counter=5
CC(C)c1ccc(OCC(=O)Nc2ccc(S(=O)(=O)Nc3ccccn3)cc2)cc1	4	0	i	1	1
CCOC(=O)C1(C/C(C)=N/NC(N)=O)CC(C)OC1=O (configuration not stated)	6	-4	i	2	2
Cc1cccc(C2Nc3cccc4cccc(c34)N2)c1	33*	0	i	-1	4	PfM18AAP inh-2=-5;CTSL1 counter=1
Cc1ccc(C)c(NC(=S)NNc2ccc(F)cc2F)c1	46*	84*	i	16	1	PfM18AAP inh-2=19;CTSL1 counter=-5
O=C(NCc1ccccn1)c1n[nH]c2ccccc12	37*	-2	i	2	-6	PfM18AAP inh-2=-8;CTSL1 counter=-3
CC[n+]1c(/C=C(\C)Nc2ccccc2)sc2ccccc21	21	0	x	-2	x
CC1CCN(Cc2c(C(=O)N/N=C/c3ccc(C(F)(F)F)cc3)nnn2-c2nonc2N)CC1	-1	19	i	0	7
Cc1cccc(Nc2nc(N3CCOCC3)nc(N3CCOCC3)n2)c1	-1	5	i	-19	x
Cc1cc(NNC(=O)Nc2cccc(Cl)c2)nc2c1c(C)nn2C	39*	x	i	x	10	PfM18AAP inh-2=28;CTSL1 counter=3
COc1ccc(N(CC(=O)NCc2ccco2)S(C)(=O)=O)c(OC)c1	5	-1	i	-5	8
COc1cccc(OC)c1C(=O)NC(=O)NNc1cc(C(F)(F)F)cc(C)n1	40*	-1	i	6	0	PfM18AAP inh-2=-1;CTSL1 counter=3
CCOc1ccc(CCN2C(=O)C(=O)N([C@@H](CC(C)C)CN3CCC[C@@H]3CN3C(=O)C(=O)NC[C@@H]3Cc3ccccc3)C[C@@H]2CC(C)C)cc1	x	3	x	10	x
O=S(=O)(Nn1cnnc1)c1ccccc1	37*	11	i	1	4	PfM18AAP inh-2=61*;CTSL1 counter=1
Cc1nn(Cc2cccc(C(N)=O)c2)c(C)c1Br	-5	-4	x	-6	11
O=C(NNC(=S)Nc1ccc(Br)cc1Cl)c1ccncc1	2	4	i	-8	2
COc1cc(-c2coc3c(C(=O)NCc4ccc(N(C)C)cc4)cccc23)ccc1O	x	4	x	-8	x
O=C(NCc1ccco1)c1nc2nc(-c3cccs3)cc(C(F)(F)F)n2n1	13	0	i	13	0
CC(C)n1cnc2c(=S)nc[nH]c21	24	0	i	5	-1	PfM18AAP inh-2=-46;CTSL1 counter=5
c1ccc(OCc2ccc(CCCN3CCOCC3)cc2)cc1	-8	-4	i	-1	-1
COc1cccc(/C=N/n2c(N)c(S(=O)(=O)c3cccs3)c3nc4ccccc4nc32)c1OC	1	1	i	-2	6
Cc1cc(C)c2c(=O)n(CC(=O)Nc3cccc(Cl)c3C)sc2n1	63*	65*	i	48*	3	PfM18AAP inh-2=41*;CTSL1 counter=3
CCN(CC)CCCNC(=O)C(C)n1c2ccccc2c2nc(=O)cc(C)n21 (configuration not stated)	5	-3	i	-6	-5
SMILES	PfM18AAP inh-1	Granule exo inh	Rce1 inhib	ABHD5 PLIN5 PPI	Platelet DG rel	others
CCCn1c2c(c(=N)c3c1CCC3)CCC2	-5	-5	i	-7	7
Cc1ccc(NC(=O)c2cc(S(=O)(=O)N3CCc4ccccc43)cn2C)cc1C	-1	-5	i	-6	10
CN1C(=O)c2c(sc3c2CCCC3)NC1c1ccccc1O (configuration not stated)	34*	x	i	x	2	PfM18AAP inh-2=-24;CTSL1 counter=-1
O=C(COC(=O)Cc1n[nH]c(=O)c2ccccc12)Nc1ccc(Cl)cc1F	-2	-4	i	-1	-3
O=C1c2ccccc2C(=O)N1CSc1ncccn1	46*	-1	i	1	-1	PfM18AAP inh-2=-58;CTSL1 counter=2
CC[n+]1c(/C=C(\C)SC)sc2ccccc21	44*	-3	i	-7	-2	PfM18AAP inh-2=-25;CTSL1 counter=4
Oc1ccc(-c2nc3ccc4ccccc4c3c3c2CCC3)cc1O	47*	2	i	2	-2	PfM18AAP inh-2=32*;CTSL1 counter=-1
Cc1nc2ccccn2c1-c1ccnc(=S)[nH]1	37*	18	i	2	-1	PfM18AAP inh-2=13;CTSL1 counter=2
NC(=S)N=Nc1c(O)cc(O)c2[nH]c(=O)ccc12	x	2	x	29*	x
O=C(O)CCCCCNC(=O)/C(=C\c1ccco1)NC(=O)c1ccco1	3	5	i	2	-6
COc1ccc(C)cc1S(=O)(=O)Nc1ccc(-n2c(C)nc3ccccc3c2=O)cc1	x	-3	i	13	4
S=c1[nH]nc(Cn2cnc3ccccc32)n1-c1ccccc1	42*	2	i	-4	-6	PfM18AAP inh-2=-9;CTSL1 counter=0
COc1ccc(Cl)cc1NS(=O)(=O)c1cccc(C(=O)NCC(C)(C)N2CCOCC2)c1	x	-7	x	-4	x
COCc1n[nH]c(=S)n1-c1ccccc1	12	-1	i	-4	-6
CC[n+]1c(/C=C(/C)SC)sc2ccccc21	49*	0	i	-11	2	PfM18AAP inh-2=-52;CTSL1 counter=-4
CCCCC(=O)Nc1ccc(Cl)cc1F	x	-2	x	-3	x
Cc1nn(C)c(C)c1CNC(=O)Nc1cccc(Cl)c1	-4	1	i	-4	0
CCOc1cc(C(c2c(C)[nH][nH]c2=O)c2c(C)[nH][nH]c2=O)ccc1OS(=O)(=O)c1ccc(C)cc1	5	0	i	-11	9
CC(C)(C)c1nnc(NC(=O)c2ccc3c(c2)OCO3)s1	43*	-5	i	-3	-19	PfM18AAP inh-2=23;CTSL1 counter=-3
Cc1[nH]c(=S)c(C#N)c(-c2ccco2)c1C(=O)N(C)C	51*	1	i	-3	-1	PfM18AAP inh-2=29*;CTSL1 counter=1
COc1ccc(NC(=O)c2nc(S(=O)(=O)Cc3cccc(C)c3)ncc2Cl)c(OC)c1	-79	24	i	15	15
O=C(CN1CCN(c2ccc(O)cc2)CC1)Nc1cc(S(=O)(=O)N2CCCC2)ccc1Cl	36*	4	i	15	1	PfM18AAP inh-2=-14;CTSL1 counter=-3
Clc1ccc(CN2C3=NCCN3c3ccccc32)cc1Cl	4	0	i	3	-4
CSc1ccc(C(=S)N2CCN(Cc3ccccc3)CC2)cc1	41*	0	i	-6	0	PfM18AAP inh-2=10;CTSL1 counter=3
Cc1ccc(Cl)cc1NC(=S)Nn1cnnc1	77*	9	i	3	-3	PfM18AAP inh-2=63*;CTSL1 counter=0
CC1(C)Cc2c(c(N3CCOCC3)nc3sc(C(=O)Nc4cccc(Cl)c4)c(N)c23)CO1	41*	9	i	11	8	PfM18AAP inh-2=14;CTSL1 counter=9
